“And” between values parts separate entries of the source, which are not always exact repeats. Equal entries are not always repeated. This is part of a sample that, as a whole, favours compounds with a hit. Of some 79,000 tested, about 15% had one in any assay. Values without a mark were called inactive. The source made the active and inactive calls. Rule as the data show it: active = growth inhibition above about 70%; inactive = the rest.
Experiment: NCI Yeast Anticancer Drug Screen. Data for the rad50 strain (AID 155);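 also: 0% = growth of vehicle-only cultures of the same strain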
Details: S. cerevisiae rad50 strain growth inhibition; at 50.0 µM; stronger effect = higher value
How it was run: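 Compounds were tested on a yeast strain with an engineered DNA damage repair alteration; the reported value is growth inhibition normalised to vehicle treatment.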
With `O=P1(N(CCCl)CCCl)Nc2cc3ccccc3cc2N1` the growth inhibition was -5.65%. In the case of `CC(C)N1CC(COc2cccc3ccccc23)OP1(=O)N(CCCl)CCCl` (stereo not given), the growth inhibition is reported as 97% (active). Work on `CC(=O)c1ccc([As](=O)(O)O)cc1` yielded a growth inhibition of -10.3%. Work on `NC1=C(N2CC2)C(=O)C(N)=C(N2CC2)C1=O` yielded a growth inhibition of 9.1%. Work on `Cc1cc(NN=O)nc(C)n1` yielded a growth inhibition of -3.05%. `O=[N+]([O-])O.[Sm]` showed a growth inhibition of 12.3%. `COc1ccc(C(OCC2OC(n3ccc(NC(=O)c4ccccc4)nc3=O)CC2OP2(=S)SCCS2)(c2ccccc2)c2ccc(OC)cc2)cc1` (stereo not given) gave a growth inhibition of 10.6%. With `CC1=CC(=O)NP(=O)(Oc2ccc(C)cc2)N1` (stereo not given) the growth inhibition was -7.7%. With `CC1CN1P1(N2CC2C)=NP(N2CC2C)(N2CC2C)=NP(N2CC2C)(N2CC2C)=N1` (stereo not given) the growth inhibition was -2.45%. In the case of `O=P1(C(Cl)Cl)OCCCO1`, the growth inhibition is reported as -9.35%. Work on `C[CH2][Sn]1([CH2]C)[O]OC(c2ccccc2)[O]1` (stereo not given) yielded a growth inhibition of 6.25%. With `COc1ccc2n[se]nc2c1` the growth inhibition was 46.4%. `CC1(C)CC(O)CC(C)(C)N1O` showed a growth inhibition of 21.8%. For `COP12(OC)NC(=O)OC1(C(F)(F)F)c1ccccc1O2` (stereo not given), the growth inhibition was -14.9%. With `CCOP(=S)(OCC)OP(=O)(CC)CC` the growth inhibition was 3.1%. `CN(C)/N=C(\CCN1CCCC1)CC(c1ccccc1)c1c(O)c2ccccc2oc1=O` (stereo not given) gave a growth inhibition of 55%. Work on `CC(CN1CCCCCC1)C(C#N)(c1ccccc1)c1ccccc1` (stereo not given) yielded a growth inhibition of 7.4%. With `COc1ccc(N2CC=C(c3ccccc3)OP2(=O)N2CC2)cc1` (stereo not given) the growth inhibition was -20.4%. In the case of `COc1cccc2c1C(=O)c1c(O)c3c(c(O)c1C2=O)CC(O)(C(=O)CO)CC3OC1CC(N2CCOCC2C#N)C(O)C(C)O1` (stereo not given), the growth inhibition is reported as 86.7% (active). Work on `CNC(P(=O)([O-])[O-])P(=O)([O-])[O-].N.N.[Pt+2]` yielded a growth inhibition of -0.2%. Work on `OC1C2CCCCN2C[C@@H](O)[C@H]1O` (stereo not given in full) yielded a growth inhibition of 16.3%. For `[CH3][Sb]([CH3])([CH3])([O]C(=O)C(Cl)Cl)[O]C(=O)C(Cl)Cl`, the growth inhibition was 10.1%. For `C[N+]1(C)CCN(c2ccccc2)CC1`, the growth inhibition was 18.9%. For `COC(=O)C1=CO[C@@H](C)[C@@H]2CN3CCc4c([nH]c5cc(OC)ccc45)[C@H]3C[C@H]12`, the growth inhibition was -43.8%. For `C=C1CCC2CC1C2(C)C` (stereo not given), the growth inhibition was 5.95% and 13.7% and -4.1%. For `CCC(C)C1(CCc2ccccc2)C(=O)NC(=O)NC1=O` (stereo not given), the growth inhibition was -2.8%. For `Br[CH](Br)[Hg][c]1ccccc1`, the growth inhibition was 99.2% (active). With `CC1C2Cc3ccc(O)cc3C1(C)CCN2C` (stereo not given) the growth inhibition was 37%. With `CCOC(=O)C1C(=O)C(=O)N2CCc3c([nH]c4ccccc34)C12` (stereo not given) the growth inhibition was 17.5%. In the case of `CN(C)CCC(O)c1c[nH]c2ccccc12` (stereo not given), the growth inhibition is reported as 6%. Work on `CCC1(c2ccccc2)C(=O)N(CCCl)C(=O)N(CCCl)C1=O` yielded a growth inhibition of 27.7%. Work on `CC1(C)SC2C(NC(=O)Cc3ccccc3)C(=O)N2C1C(=O)O` (stereo not given) (tested in a mixture with another compound) yielded a growth inhibition of 2.2%. For `COc1ccc(-c2c[se]c(=S)s2)cc1`, the growth inhibition was 24.1%. For `COc1cccc(C=C(C#N)C#N)c1`, the growth inhibition was 46.8%. `COP(=O)(OC)OC1C(=O)NC(=O)NC1=O` gave a growth inhibition of 12.3%. Compound `Cc1cc(N(CCCl)CCCl)ccc1C1N(Cc2ccc(N(C)C)cc2)CCN1Cc1ccc(N(C)C)cc1` has a growth inhibition of 13.5%. For `O=C(NC1CCCCC1)c1c(O)[nH]c(=S)[nH]c1=O`, the growth inhibition was -20.4%. For `O=C(NCCN1CCOCC1)c1ccc2cc(C(=O)N3CC(CCl)c4ccc([N+](=O)[O-])cc43)[nH]c2c1` (stereo not given), the growth inhibition was 88.5% (active). `Cc1cc(Cc2cc(C)c(NC(=O)C(=O)C3C(=O)NC(=S)NC3=O)c(C(C)C)c2)cc(C(C)C)c1NC(=O)C(=O)C1C(=O)NC(=S)NC1=O` gave a growth inhibition of -20.6%. Compound `O=C(Cc1cccc([N+](=O)[O-])c1)Nc1cccc(S(=O)(=O)F)c1` has a growth inhibition of 5.8%.
